# From PubChem BioAssay AID588352 (The Scripps Research Institute Molecular Screening Center, 2011)
# Among all 360,000 compounds or so, about 620 (0.17%) were called active. The sample holds actives, similar compounds and a random draw of the others, so the mix is not that of the screen.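 The calls were made as follows: active = inhibition above a per-campaign cutoff, the mean of all compounds plus 3 SD (cut at about 60% in these data); inactive = the rest.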
# Target: Nuclear receptor coactivator 3 (Homo sapiens) (UniProt Q9Y6Q9)
# Sequence (Q9Y6Q9 whole entry, looked up, the tested form may be a part): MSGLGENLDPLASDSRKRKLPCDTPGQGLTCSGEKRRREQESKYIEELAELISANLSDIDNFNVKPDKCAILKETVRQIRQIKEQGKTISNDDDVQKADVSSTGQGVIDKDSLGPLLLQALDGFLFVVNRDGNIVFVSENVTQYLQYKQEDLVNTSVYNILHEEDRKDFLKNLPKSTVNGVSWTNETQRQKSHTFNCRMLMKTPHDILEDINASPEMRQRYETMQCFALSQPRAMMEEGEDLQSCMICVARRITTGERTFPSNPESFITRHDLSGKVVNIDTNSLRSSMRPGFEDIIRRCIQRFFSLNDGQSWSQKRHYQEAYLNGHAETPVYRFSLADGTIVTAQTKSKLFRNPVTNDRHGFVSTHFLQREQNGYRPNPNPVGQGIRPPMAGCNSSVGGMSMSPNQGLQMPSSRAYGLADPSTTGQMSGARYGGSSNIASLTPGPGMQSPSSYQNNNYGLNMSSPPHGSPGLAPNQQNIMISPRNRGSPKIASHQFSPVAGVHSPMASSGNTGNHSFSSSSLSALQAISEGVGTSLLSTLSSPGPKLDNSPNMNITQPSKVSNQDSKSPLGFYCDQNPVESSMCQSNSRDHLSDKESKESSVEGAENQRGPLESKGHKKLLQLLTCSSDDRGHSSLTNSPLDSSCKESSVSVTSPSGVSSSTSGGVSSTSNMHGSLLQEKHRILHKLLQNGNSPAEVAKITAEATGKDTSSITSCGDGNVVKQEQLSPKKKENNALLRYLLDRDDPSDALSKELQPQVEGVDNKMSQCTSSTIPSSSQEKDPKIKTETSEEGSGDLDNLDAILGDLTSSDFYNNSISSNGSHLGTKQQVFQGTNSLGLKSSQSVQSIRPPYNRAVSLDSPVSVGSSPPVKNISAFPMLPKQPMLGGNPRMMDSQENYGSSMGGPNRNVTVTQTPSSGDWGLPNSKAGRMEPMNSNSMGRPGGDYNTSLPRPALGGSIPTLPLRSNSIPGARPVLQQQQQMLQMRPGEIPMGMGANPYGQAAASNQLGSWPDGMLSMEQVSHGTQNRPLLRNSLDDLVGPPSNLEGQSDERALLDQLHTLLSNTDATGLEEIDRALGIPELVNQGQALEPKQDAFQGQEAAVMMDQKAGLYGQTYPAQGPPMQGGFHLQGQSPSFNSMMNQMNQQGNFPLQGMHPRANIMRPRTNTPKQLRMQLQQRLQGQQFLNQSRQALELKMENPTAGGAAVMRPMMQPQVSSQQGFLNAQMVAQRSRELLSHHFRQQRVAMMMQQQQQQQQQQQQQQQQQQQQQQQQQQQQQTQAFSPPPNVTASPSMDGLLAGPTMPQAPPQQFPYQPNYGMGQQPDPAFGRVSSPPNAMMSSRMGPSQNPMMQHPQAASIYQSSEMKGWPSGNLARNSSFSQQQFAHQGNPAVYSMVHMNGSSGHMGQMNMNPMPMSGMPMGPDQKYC
# Assay: SRC3 coactivator transcriptional activity inhibitors, primary screen, cell-based, luminescence (AID 588352);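 also: 0% = DMSO-treated cells and 100% = gossypol-treated cells at 36 µM; higher means less SRC3-driven luciferase light from the GAL4 reporter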
# Conditions: HEK293 GAL4-SRC3 luciferase reporter, at 3.6 µM, active compounds read high
row,SMILES,inhibition
1,O=C(NC(Nc1nc2ccc([N+](=O)[O-])cc2s1)(C(F)(F)F)C(F)(F)F)c1ccccc1,76.7% (active)
2,CC(NC(=O)CCCC1CCCCC1)c1ccc(S(N)(=O)=O)cc1 (stereo unspecified),4.7% (inactive)
3,CN(C)S(=O)(=O)c1ccc(Oc2ccc(S(=O)(=O)N(C)C)cc2)cc1,25.9% (inactive)
4,C=CCOc1ccccc1/C=N/NC(=O)Cc1ccccc1,-4.16% (inactive)
5,Cc1ccc(OCCNC(=O)c2cccc(S(=O)(=O)N3CCN(Cc4ccccc4)CC3)c2)cc1,0.45% (inactive)
6,CC/C(C)=N/Nc1nc2sc3c(c2c(=O)[nH]1)CC(C)(C)OC3,-4.5% (inactive)
7,O=C(NCc1ccco1)C1CCCN1S(=O)(=O)c1ccccc1C(F)(F)F (stereo unspecified),8.79% (inactive)
8,CCc1ccc(Oc2nc([N+](=O)[O-])nn2C)cc1,12.1% (inactive)
9,COc1ccc(Nc2ncnc3ccc(Br)cc23)c(OC)c1,82% (active)
10,Cc1ccccc1/C=C\c1nc(O)c([N+](=O)[O-])c(=O)[nH]1,2.28% (inactive)
11,CCN(Cc1ccccc1)C(=O)CN1C(=S)NC(C)(C)CC1C (stereo unspecified),-5.54% (inactive)
12,CN(C)c1ccc(NC(=O)c2ccncc2)c2ccccc12,1.55% (inactive)
13,Cc1ccc(NC(=O)NC(=O)CSc2nnc(-c3ccc(OC(F)F)cc3)n2N)c(C)c1,-17.3% (inactive)
14,C=CCn1c(C)cc(C2=NNC(=NCC)SC2)c1C,86% (active)
15,C=CCOC(=O)C1=C[C@@H](c2ccc3c(c2)OCO3)C[C@@H](OCCCCO)O1,-13.9% (inactive)
16,O=C(COc1ccc(S(=O)(=O)NCCc2ccccc2)cc1)N1CCCC1,15.7% (inactive)
17,COc1ccc(C(=O)Nc2ccc(C3(C#N)CCCC3)cc2)cc1OC,-41% (inactive)
18,Cc1nc2ccccc2n1CC(O)c1ccccc1 (stereo unspecified),-14% (inactive)
19,CCCCNC(=O)C1CCCNC1=O (stereo unspecified),12.3% (inactive)
20,COC(=O)CN1C(=O)[C@H]2[C@@H](C3CC3)N3C(=O)CN(Cc4ccc(-c5ccccc5)cc4)C(=O)[C@@]3(Cc3ccccc3)[C@H]2C1=O,9.14% (inactive)
21,O=C(O)C1CCN(C(=O)c2cc(F)cc3c2OCOC3)CC1,1.17% (inactive)
22,O=C(Nc1ccon1)c1nc[nH]c1C(=O)NCc1ccccc1,63% (active)
23,Cc1cc2ncn(CCCCOc3ccccc3)c2cc1C,-3.7% (inactive)

row,SMILES,inhibition
1,O=C(O)C1CCN(C(=O)OCc2ccccc2)CC1,-70.7% (inactive)
2,O=C(CCNS(=O)(=O)c1ccccc1)NCCSc1ccc(Br)cc1,-5.67% (inactive)
3,CC1(C(=O)O)CCCN(C(=O)/C=C/c2ccccc2)C1 (stereo unspecified),-1.88% (inactive)
4,CCOC(=O)c1c(C)n(C)c2ccc(OC)c(NC(=O)CN3CCC4(CC3)OCCO4)c12,6.95% (inactive)
5,Cc1ccc(/C=N/NC(=O)C(NC(=O)c2ccccc2)c2n[nH]c(=O)c3ccccc23)cc1 (stereo unspecified),-30.1% (inactive)
6,Cc1c(CN2CCC(CO)(CCOc3ccccc3)CC2)[nH]c2ccc(Cl)cc12,-36.5% (inactive)
7,COc1cccc(Nc2nnc(SCC(=O)N3CC(C)OC(C)C3)s2)c1 (stereo unspecified),-8.99% (inactive)
8,O=S(=O)(Cc1nnnn1-c1ccc(Br)cc1)c1ccc(F)cc1,-7.02% (inactive)
9,COc1ccc(CNC(=O)CN2C(=O)c3ccccc3S2(=O)=O)cc1,0.21% (inactive)
10,Cc1cc(=O)oc2cc(OCC3CC(c4ccccc4Cl)=NO3)ccc12 (stereo unspecified),-29.1% (inactive)
11,Cc1cccc(N2CCN(C(=O)COCc3cc(-c4ccc5c(c4)OCO5)on3)CC2)c1C,-10.1% (inactive)
12,Cc1ccc(S(=O)(=O)NCC(=O)N(CC(=O)NC2CCCCC2)Cc2ccco2)cc1,12.3% (inactive)
13,CCN(CC(=O)Nc1c(F)cccc1F)C(=O)CN1c2cccc3cccc(c23)S1(=O)=O,-23.2% (inactive)
14,O=S(=O)(Nc1n[nH]c(C(F)(F)F)n1)c1ccccc1,6.01% (inactive)
15,COC(=O)/C=C(\Oc1ccccc1)C1(O)CCCCC1,9.01% (inactive)
16,O=C(O)CCc1cccnc1,-1.19% (inactive)
17,CC(=O)NN=C(C)c1ccc(NC(=O)C2CC2)cc1,0.05% (inactive)
18,Cc1ccc(Cn2c(C)c3cnn(CC(=O)NCCN4CCOCC4)c(=O)c3c2C)cc1,-3.71% (inactive)
19,O=C(N/N=C/c1cccc([N+](=O)[O-])c1)C1CC(=O)N(c2ccc(Br)cc2)C1 (stereo unspecified),-0.6% (inactive)
20,COc1ccc(S(=O)(=O)NCC(=O)NC2CC2)cc1OC,-59% (inactive)
21,CCCNC(=O)c1ccc(N2CCC3(CC2)CC(c2ccc(Cl)cc2)=NO3)c([N+](=O)[O-])c1,0.35% (inactive)
22,C[C@@H]1CN([C@H](C)CO)C(=O)c2cc(-c3ccc(F)cc3)cnc2O[C@H]1CN(C)C(=O)c1ccc(F)cc1,-2.15% (inactive)
23,COc1ccc(N(C(=O)c2snc(C(N)=O)c2N)C(C(=O)NC2CCCC2)c2ccco2)cc1OC (stereo unspecified),-3.31% (inactive)

row,SMILES,inhibition
1,CC(=O)c1ccc(OC(=O)N2CCOCC2)cc1,-9.63% (inactive)
2,CSc1cc(C)n(-c2ccccc2C)c(=S)c1C(C)=O,-24.7% (inactive)
3,CCn1c(NC(=O)c2nn(C)cc2Br)nc2ccccc21,9.26% (inactive)
4,COc1ccc(NC(=S)N2N=CCC2c2ccccc2)cc1 (stereo unspecified),-88% (inactive)
5,COc1ccc(C(=O)N/N=C2\CCS(=O)(=O)c3ccc(F)cc32)cc1OC,5.88% (inactive)
6,CCCCn1c(N)c(N(CCC(C)C)C(=O)CC2OC(=O)c3ccccc32)c(=O)[nH]c1=O (stereo unspecified),12.2% (inactive)
7,COCCn1cnc2c1c(=O)n(Cc1ccc(Br)cc1)c(=O)n2Cc1ccccc1,-1.52% (inactive)
8,C=CC[C@@H](CC(=O)NCCO)C(=O)N[C@H](C)COC(=O)[C@@H](CC=C)CC(=O)OC(C)(C)C,0.5% (inactive)
9,Cc1c(NC(=O)COC(=O)/C=C/c2cccc(F)c2)c(=O)n(-c2ccccc2)n1C,-6.79% (inactive)
10,O=S(=O)(c1cccc(-c2cn3ccccc3n2)c1)N1CCCC1,11.7% (inactive)
11,CCCCCN(C(=O)NC(=O)Nc1cccc(C)c1C)S(C)(=O)=O,-2.15% (inactive)
12,CCc1nc2c(OCCOc3ccccc3)cccn2c1N(C)C(=O)c1cccs1,-22.5% (inactive)
13,CN(c1ccc2nc3ccccc3c(=O)n2n1)C1CCCCC1,73.1% (active)
14,COc1cccc2cc(C(=O)NCc3ccc(C)cc3)c(=N)oc12,14.3% (inactive)
15,Cc1[nH]c(=O)c(C(=O)/C=C/c2ccccc2)c2c1CCCC2,64.9% (active)
16,COc1ccc(F)cc1C(=O)C1CCCN(C(=O)CCc2ccccn2)C1 (stereo unspecified),14.9% (inactive)
17,O=C(Cn1nc([N+](=O)[O-])nc1Br)NC1CCCCC1,5.25% (inactive)
18,CC(C)OC(=O)c1cc(NC(=O)C2C3CCC(O3)C2C(=O)O)cc(C(=O)OC(C)C)c1 (stereo unspecified),6.46% (inactive)
19,CCC(NC(=O)C1CCCC1)c1ccc(C)cc1 (stereo unspecified),-5.79% (inactive)
20,CC(C)(C)c1ccc(Oc2ccc(N)cc2)cc1,82.3% (active)
21,CC1CCCCC1NC(=O)c1cc(=O)[nH]c2ccccc12 (stereo unspecified),9.65% (inactive)
22,COc1ccc(-n2c(C)csc2=S)cc1,-12.6% (inactive)
23,O=C(NN=Cc1ccccc1O)NN=Cc1ccccc1O,64.5% (active)

row,SMILES,inhibition
1,O=C(Nc1cc(-c2ccccc2)nn1-c1ccccc1F)c1ccc([N+](=O)[O-])cc1,-5.69% (inactive)
2,Cc1cccc(N2C(=O)SC(SC(=Nc3ccccc3)Nc3ccccc3)C2=O)c1 (stereo unspecified),-7.91% (inactive)
3,Cc1c(CN2CCC(n3nccc3NC(=O)CCc3ccccc3)CC2)cnn1C,23.5% (inactive)
4,COc1ccc(OCCCCN2CCC(C)CC2)cc1,-47.3% (inactive)
5,COc1ccccc1NS(=O)(=O)c1ccc(C)c(C(=O)NNC(=O)c2csc(N3CCOCC3)n2)c1,-18.4% (inactive)
6,CC1(C(=O)O)CCC(C(=O)Nc2ccc(Cl)c(Cl)c2)C1(C)C (stereo unspecified),7.83% (inactive)
7,CCNC(=O)NC(=O)C(C)OC(=O)C1CCN(S(=O)(=O)c2ccccc2F)CC1 (stereo unspecified),18.3% (inactive)
8,Cc1occc1-c1nnc(SCC(=O)NC2CCCCC2)o1,15.9% (inactive)
9,CC(C)(C)c1nc2ccccc2c(=O)n1N1C(=O)c2ccccc2C1=O,2.66% (inactive)
10,COc1cc(NC(=S)N2CCCC(C)C2)cc(OC)c1OC (stereo unspecified),8.3% (inactive)
11,CCCNC(=O)C1(C)CCCN(C(=O)c2cccc(OC(C)=O)c2C)C1 (stereo unspecified),-10.9% (inactive)
12,O=C(OC12CC3CC(CC(C3)C1)C2)c1ccc(NCc2cc(O)ccc2O)cc1,74.5% (active)
13,COc1ccc(C(CNC(=O)c2cccc(S(=O)(=O)Nc3ccc(Br)cc3)c2)N(C)C)cc1 (stereo unspecified),1.78% (inactive)
14,COC(=O)c1ccc(NC(=O)CSc2nc(N)c(NC(=O)c3ccc(Br)o3)c(=O)[nH]2)cc1,11.5% (inactive)
15,Cc1ccc(CC(=O)Nc2ccc(OC(F)F)c(Cl)c2)cc1C,1.82% (inactive)
16,Cc1nc2nc(COc3ccccc3)[nH]n2c(=O)c1Cc1ccccc1,-32.6% (inactive)
17,COc1cc(NC(=S)NNC(=O)CC(C)C)c(OC)cc1Cl,17.8% (inactive)
18,COc1ccc(OC)c(Cc2cnc3nc(N)nc(N)c3c2C)c1,63.7% (active)
19,CC1(C)CC(=O)C=C(c2ccc(Cl)c(C(F)(F)F)c2)C1,-9.95% (inactive)
20,O=S1(=O)CCC(NC(=S)SCc2ccccc2Br)C1 (stereo unspecified),8% (inactive)
21,CCN(CC)S(=O)(=O)N1CCC(C(=O)NC(C)CCc2ccccc2)CC1 (stereo unspecified),15.5% (inactive)
22,COc1ccc(Cl)cc1NC(=O)C(C)N1CCc2ccccc21 (stereo unspecified),-3.25% (inactive)
